C diff HTS: C. difficile growth inhibitors, primary screen, HTS. 86,000 tested, 0.25% active. growth activity, negative = inhibition, % at 16 µg/mL (by protocol). Clostridium difficile clinical isolate growth, OD600, 24 h; stronger effect = lower value;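 active = mean growth activity at or below -80% and every replicate also at or below -80%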;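 note: 0% = DMSO wells and -100% = levofloxacin 16 µg/mL wells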
* marks the source's active call; other numbers are inactive results; ! = repeats disagree. The full list was thinned out, with hits kept by preference.

SMILES	C diff HTS
CC(C)c1cn(CC[C@@H]2CC[C@H](NC(=O)C3CCCC3)[C@@H](CO)O2)nn1	2.0
O=C(C[C@@H]1CC[C@@H]2[C@H](COC[C@H](O)CN2C(=O)Nc2ccc(Cl)cc2)O1)NCC1CC1	11.6
COc1ccccc1-c1ccc(C2[C@@H]3CN(S(=O)(=O)c4ccccc4)C[C@H]2N3)cc1 (some centres undefined)	54.7
Cc1cccc(-c2ccc([C@@H]3[C@H]4CN(C(=O)CN5CCOCC5)CC(=O)N4[C@H]3CO)cc2)c1	2.6
COc1cc(CN2CC3(CN(S(=O)(=O)c4cccs4)C3)c3c(n(C)c4cc(OC)ccc34)[C@@H]2CO)cc(OC)c1	-87.4*
COc1ccc2c3c(n(C)c2c1)[C@H](CO)NCC31CCN(Cc2ccc(F)cc2)CC1	26.0
O=C(Nc1ccc(F)cc1)N1CC(=O)N2[C@H](CO)[C@H](c3ccc(-c4ccccc4)cc3)[C@H]2C1	-18.7
Cc1ccc(-c2ccc(C3[C@@H]4CN(C(=O)Nc5ccc(C(F)(F)F)cc5)C[C@H]3N4)cc2)cc1 (some centres undefined)	-91.6*!
COc1cccc(-c2ccc(C3[C@@H]4CN(Cc5ccccn5)C[C@H]3N4)cc2)c1 (some centres undefined)	13.1
COc1ccc(NC(=O)NC[C@H]2CC[C@H]3[C@H](CN3Cc3ccccc3C(=O)O)O2)cc1	1.0
COc1ccc(C#Cc2ccc3c(c2)[C@@H]2[C@@H](CCN2Cc2nccs2)[C@@H](CO)N3)cc1	-1.5
COc1cccc(C#Cc2ccc3c(c2)[C@@H]2[C@@H](CCN2C(=O)c2ccccc2F)[C@@H](CO)N3C)c1	-97.5*
COc1ccc(C#Cc2ccc([C@H]3[C@@H](CO)N4CCCCN(Cc5ccccc5F)C[C@H]34)cc2)cc1	-99.8*
CCNC(=O)[C@H]1[C@H](CO)[C@H]2Cn3c(ccc(-c4ccccc4)c3=O)[C@@H]1N2CCC(F)(F)F	-2.4
CCC(=O)N1C[C@H](C)[C@H](OC)CN(C)C(=O)c2cc(NC(=O)CC(F)(F)F)ccc2OC[C@H]1C	-5.7
COc1cccc(-c2ccc(C3[C@@H]4CN(C(=O)C5CCCC5)C[C@H]3N4)cc2)c1 (some centres undefined)	-5.5
O=C(NCC[C@@H]1CC[C@H](NC(=O)C2CC2)[C@@H](CO)O1)Nc1ccc(C(F)(F)F)cc1	-94.0*
O=C(Nc1cccc(F)c1)N1CCCCN2[C@H](CO)[C@H](c3ccc(-c4ccncc4)cc3)[C@@H]2C1	1.8
C[C@@H](NC(=O)C[C@H]1CC[C@H]2[C@@H](COC[C@H](O)CN2Cc2cc(F)ccc2F)O1)c1ccccc1	-3.2
CCC(=O)N1[C@@H](CO)[C@H](c2ccccc2)C12CN(C(=O)c1ccc(F)cc1)C2	-7.3
CCC(=O)Nc1ccc2c(c1)OC[C@@H](C)N(Cc1nccs1)C[C@@H](C)[C@H](OC)CN(C)C2=O	2.4
CN1c2ccc(Br)cc2[C@@H]2[C@@H](CCN2C(=O)Nc2ccc(F)cc2)[C@@H]1CO	15.3
O=C(C[C@H]1CC[C@@H]2[C@H](COC[C@H](O)CN2C(=O)Nc2ccc(C(F)(F)F)cc2)O1)NCC1CCCCC1	-102.0*!
C[C@@H]1CCCCO[C@H](CN(C)Cc2ccc3c(c2)OCO3)[C@@H](C)CN([C@H](C)CO)C(=O)c2cc(NC(=O)Nc3ccc(C(F)(F)F)cc3)ccc2O1	-52.7
CCCNC(=O)N1C[C@H]2[C@@H](c3ccccc31)[C@@H](CO)N2CC1CCCCC1	5.7
SMILES	C diff HTS
C[C@H]1CN([C@@H](C)CO)C(=O)c2cccc(NC(=O)Nc3ccc(C(F)(F)F)cc3)c2O[C@H]1CN(C)Cc1ccc(Oc2ccccc2)cc1	80.6
COc1ccc2c3c([nH]c2c1)[C@@H](CO)N(Cc1nccs1)CC31CN(C(=O)C2CCCCC2)C1	-10.0
COc1ccc2c3c(n(C)c2c1)[C@@H](CO)N(C(C)=O)CC31CN(C(=O)c2ccccc2)C1	-2.7
COc1ccc(S(=O)(=O)Nc2ccc3c(c2)C(=O)N([C@H](C)CO)C[C@@H](C)[C@H](CN(C)S(=O)(=O)c2c(C)noc2C)OCCCC[C@@H](C)O3)cc1	-8.6
COc1ccc(NC(=O)N2CC[C@@H]3[C@H]2c2cc(Br)ccc2N(C)[C@H]3CO)cc1	6.9
CN1[C@H](C(=O)NCC2CC2)[C@@H](CO)[C@@H]2Cn3c(ccc(-c4ccc(F)cc4)c3=O)[C@@H]21	1.4
CC(C)NC(=O)N(C)C[C@H]1Oc2c(NC(=O)C3CCOCC3)cccc2C(=O)N([C@@H](C)CO)C[C@@H]1C	-4.1
CCC(=O)N1[C@H](CO)[C@@H](c2ccccc2)C12CN(Cc1nccs1)C2	0.2
COc1ccc(NC(=O)Nc2cccc3c2O[C@H](CN(C)Cc2ccc(C(F)(F)F)cc2)[C@H](C)CN([C@@H](C)CO)C3=O)cc1	-100.8*
OC[C@@H]1Nc2ccc(-c3ccccc3)cc2[C@@H]2[C@H]1CCN2Cc1ccccc1F	-7.4
COc1ccc(S(=O)(=O)Nc2ccc3c(c2)C(=O)N([C@H](C)CO)C[C@H](C)[C@H](CN(C)C(=O)c2ccccc2)OCCCC[C@H](C)O3)cc1	8.0
Cc1noc(C)c1S(=O)(=O)Nc1ccc2c(c1)C(=O)N([C@@H](C)CO)C[C@@H](C)[C@@H](CN(C)C(=O)Nc1ccccc1)OCCCC[C@@H](C)O2	-0.3
COc1ccc(NC(=O)N2C[C@@H]3N[C@H](C2)C3c2ccc(-c3cccc(F)c3)cc2)cc1 (some centres undefined)	2.8
COc1cccc(S(=O)(=O)N2C[C@@H]3N[C@H](C2)C3c2ccc(-c3cccc(C)c3)cc2)c1 (some centres undefined)	-94.3*!
COc1ccc(CN(C)C[C@@H]2OCCCC[C@H](C)Oc3ccc(NC(=O)Nc4cccc5ccccc45)cc3C(=O)N([C@H](C)CO)C[C@H]2C)cc1	-94.3*
COc1ccc(-c2ccc(C3[C@@H]4CN(Cc5ccccn5)C[C@H]3N4)cc2)cc1 (some centres undefined)	-12.2
C[C@@H]1CN([C@H](C)CO)C(=O)c2cc(NC(=O)Nc3ccc(F)cc3)ccc2O[C@@H]1CN(C)Cc1ccccc1	16.0
Cc1ccccc1-c1cnc2c(c1)C(=O)N([C@@H](C)CO)C[C@H](C)[C@H](CN(C)Cc1cccnc1)O2	4.7
COc1ccc2c3c([nH]c2c1)[C@H](CO)NCC31CCN(C(=O)Cc2ccccc2)CC1	2.6
COc1ccc(CN(C)C[C@H]2OCCCC[C@@H](C)Oc3ccc(NC(=O)NC(C)C)cc3C(=O)N([C@@H](C)CO)C[C@H]2C)cc1	-1.1
N#Cc1ccc(-c2ccc(C3[C@@H]4CN(C(=O)C5CC5)C[C@H]3N4)cc2)cc1 (some centres undefined)	-11.2
COc1ccccc1-c1cnc2c(c1)C(=O)N([C@@H](C)CO)C[C@@H](C)[C@@H](CN(C)Cc1ccncc1)O2	2.5
O=C(C[C@H]1CC[C@@H](NS(=O)(=O)c2ccccc2)[C@@H](CO)O1)NCc1ccccc1F	6.8

Assay outcomes from PubChem BioAssay.
